Most compounds without a hit are left out; they make up all but 1.7% or so of the library.
Giardia killer: kills Giardia lamblia; Giardia lamblia trophozoite viability; activity change, % at 7.66 µM, hits read low; 340,000 compounds, 0.15% hits; AID 540267; in the data active means activity change below about -80%; inconclusive means between about -30% and that limit;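 further: parasites exposed to compound for two days anaerobically before the ATP read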
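Killing of trophozoites was scored by loss of ATP luminescence after a 48 hrs anaerobic exposure to compounds at 37 deg C, using 100 cells per well.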
KCNH2 3.1 inh: KCNH2 3.1 (human) potassium channel inhibition. U2OS KCNH2 3.1, thallium flux FluxOr; active compounds read low. activity change, % (tested at about 1.8 µM). 340,000 compounds, 0.95% hits. AID 720553;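 active means maximum activity change below -70%; inconclusive means maximum activity change from -70% to -50%; inactive means maximum activity change above -50%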;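 further: thallium influx rate constant from kinetic fluorescence after stimulation buffer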
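Steps: virus added to U2OS suspension (4 h, RT, dark); medium with 10% FBS added, cells plated, 37 C overnight; FluxOr/Red40 loading buffer 45 min RT; stimulation buffer, 2 min kinetic read; rate constant normalized.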
hERG WT inh: KCNH2 (human, wildtype) channel inhibition | Q12809 | U2OS, BacMam KCNH2, thallium flux FluxOr; active compounds read low | activity change, % at 1.84 µM | 340,000 compounds, 0.37% hits | AID 720551;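 active means maximum activity change below -70%; inconclusive means maximum activity change between -70% and -50%; inactive means maximum activity change above -50%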
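U2OS cells transduced with wild-type KCNH2 virus are loaded with FluxOr dye for 45 min, and thallium flux is measured in kinetic reads before and after stimulation buffer. Rate constants are normalized to DMSO controls.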
Coupling enz: inhibits coupling enzyme system, counter-screen for aldolase hits | 290,000 compounds, 0.67% hits | activity change, negative = inhibition, % at 58.2 µM, hits read low | coupling enzyme system counterscreen, AmpLite Red fluorescence; in the data active means activity change below about -30%
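Final compound at 57.5 uM, incubated 10 min at RT with coupling enzyme reagent (glyceraldehyde-3-phosphate), then 20 min with substrate and AmpLite Red detection. Fluorescence read at 525/598 nm; tests interference with the coupling assay, not aldolase inhibition.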
USP1-UAF1 inh: inhibitors of human USP1/UAF1 deubiquitinase; Potency, µM (doses to about 57.1 µM), most hits filed as inhibitors; 390,000 compounds, 0.23% hits; O94782; recombinant USP1/UAF1, Ub-Rhodamine cleavage fluorescence; active means well fitted inhibition curve with a large enough effect; inconclusive means small, poorly fitted or top-dose-only effect; inactive means no such curve, though single readings can be large or run the other way; further: nearly all actives have a fitted effect of over 60% in size
Target sequence (O94782 whole entry, looked up): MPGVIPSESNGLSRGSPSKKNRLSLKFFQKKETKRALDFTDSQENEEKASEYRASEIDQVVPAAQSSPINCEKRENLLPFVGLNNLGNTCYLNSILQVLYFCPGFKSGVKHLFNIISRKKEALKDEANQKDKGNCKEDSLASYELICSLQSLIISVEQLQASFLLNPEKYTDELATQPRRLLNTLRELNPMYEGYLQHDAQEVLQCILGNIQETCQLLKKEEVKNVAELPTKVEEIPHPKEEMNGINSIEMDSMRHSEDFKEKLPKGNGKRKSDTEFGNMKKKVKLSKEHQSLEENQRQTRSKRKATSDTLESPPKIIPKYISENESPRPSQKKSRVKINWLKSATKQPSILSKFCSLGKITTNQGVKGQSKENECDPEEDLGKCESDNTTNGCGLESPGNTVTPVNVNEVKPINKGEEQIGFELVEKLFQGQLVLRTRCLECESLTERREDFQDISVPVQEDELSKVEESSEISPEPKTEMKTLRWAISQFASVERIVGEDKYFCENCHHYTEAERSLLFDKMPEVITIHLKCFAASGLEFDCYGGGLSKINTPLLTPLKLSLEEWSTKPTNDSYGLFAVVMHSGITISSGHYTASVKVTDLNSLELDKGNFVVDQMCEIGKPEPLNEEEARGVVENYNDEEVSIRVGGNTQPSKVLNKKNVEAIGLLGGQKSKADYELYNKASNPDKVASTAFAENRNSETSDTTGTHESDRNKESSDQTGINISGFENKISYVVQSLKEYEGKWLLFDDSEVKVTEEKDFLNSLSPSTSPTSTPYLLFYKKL
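High-throughput fluorogenic screen: 1nM USP1/UAF1 complex, Ub-Rho substrate 150nM final, 50mM HEPES pH 7.8 with 0.5mM EDTA, 0.1 mg/ml BSA, 1mM TCEP and 0.01% Tween-20.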
Numbers stand for hits; n = inactive; u = inconclusive; x = no result given; ! = not active in a repeat.

SMILES | Giardia killer | KCNH2 3.1 inh | hERG WT inh | Coupling enz | USP1-UAF1 inh
CCOC(=O)C1=C(Cc2ccc(OC)cc2)C(=O)c2ccccc2C1=O | n | n | n | -56 | u
NC(=O)c1ccccc1NC(=O)CN1CCN(Cc2ccccc2)CC1 | u | -77 | n | n | n
CCOC(=O)Cc1csc(SCC(=O)c2c(N)n(CC(C)C)c(=O)n(C)c2=O)n1 | n | n | n | n | n
CCOC(=O)CC1C(=O)NCCN1c1nc2ccc(C)cn2c(=O)c1/C=C1\SC(=S)N(CC(C)C)C1=O (configuration not stated) | n | n | n | n | 12.6µM
Cc1ccc(S(=O)(=O)NC2=C(N3CCN(Cc4ccccc4)CC3)C(=O)c3ccccc3C2=O)cc1 | n | n | n | -34 | n
Cn1c(SCC(=O)N/N=C/c2cccs2)nc2ccccc21 | n | n | n | n | n
Cc1c(C(=O)NCc2ccccc2Cl)sc2nc[nH]c(=O)c12 | x | x | x | x | n
COc1ccc(C(=O)NCC(=O)OCC(=O)c2cccc3ccccc23)cc1 | n | x | x | x | x
O=C(Nc1ccc(N2CCN(C(=O)c3ccc(Cl)cc3)CC2)cc1)c1ccc(Br)o1 | n | -90 | n | n | n
COc1cccc(C2NC(=S)NC3=C2CCc2ccccc23)c1 (configuration not stated) | n | n | n | -43 | n
O=C(Nc1ccc(N2CCN(C(=O)c3cccs3)CC2)cc1)c1ccc(Br)o1 | n | n | n | x | n
S=c1[nH]c2cc3ccccc3cc2[nH]1 | n | n | n | -53! | u
O=C(Nc1nc2c(s1)CN(Cc1ccccc1)CC2)c1cccc(S(=O)(=O)N2CCc3ccccc32)c1 | n | n | n | x | 28µM
C/C(=N/O)c1ccc2c(c1)OCCOCCOc1cc(/C(C)=N/O)ccc1OCCOCCO2 | n | -73.7 | n | n | n
Cc1cc(NC(=O)c2ccc([N+](=O)[O-])o2)ccc1NC(=O)c1ccco1 | -94 | n | n | n | n
CCC(=O)N1CCc2cc(Br)cc(S(=O)(=O)N3CCCC(C(=O)NCc4cccc(OC)c4)C3)c21 (configuration not stated) | x | x | x | x | n
COc1cccc(C2=Nn3c(nnc3-c3cccc(OC)c3OC)SC2)c1 | x | x | x | n | x
CN(C)c1ncnc2c1NC1=C(S2)C(=NCCCC(=O)O)CC(C)(C)C1 | n | n | n | n | n
COc1ccc2nc(SCC(=O)N3CCCCCC3)c(C#N)cc2c1 | n | -88 | n | n | n
C=C1CCC(=O)C(C)CCC2C1CC2(C)C (configuration not stated) | x | x | x | n | x
CCC1CN(C(=O)N2CCC(C(=O)NCCc3ccc(C)cc3)CC2)c2ccccc2O1 (configuration not stated) | x | x | x | x | n
CCN(CC)c1ccc(/C=C/C(=O)C2C(=O)C=C(C)OC2=O)cc1 (configuration not stated) | n | -78 | u | n | 4.5µM
COc1ccc(-c2cc(C(=O)NCCc3ccc(S(N)(=O)=O)cc3)c3ccccc3n2)cc1 | n | -78 | n | n | n
CC1CN(CC(O)COC(c2ccc(Cl)cc2)c2ccc(Cl)cc2)CC(C)O1 (configuration not stated) | n | -76 | u | n | n
Cc1ccc(CN2CC[C@H]3C=CCc4cccc(c43)C2)cc1 | n | x | x | x | u
SMILES | Giardia killer | KCNH2 3.1 inh | hERG WT inh | Coupling enz | USP1-UAF1 inh
C/C(Cn1nnc([N+](=O)[O-])n1)=N\NC(=O)c1cccc(Cl)c1 | n | n | n | -36.1 | n
COc1cccc(Cn2c(Oc3cc(C)cc(C)c3)nc3c2c(=O)n(C)c(=O)n3C)c1 | x | x | x | x | n
Cc1cc(C)cc(Oc2nc3c(c(=O)n(C)c(=O)n3C)n2Cc2ccc(F)cc2)c1 | x | x | x | x | n
O=C(O)c1nc(NCCc2ccccc2)ncc1Cl | n | -180 | -113 | n | n
Cc1ccc2c(c1C)NC(=O)C21N2CCCC2C(C(=O)c2ccc3ccccc3c2)C12C(=O)Nc1ccccc12 (configuration not stated) | n | -86 | n | n | n
CCOc1ccc(NC(=O)CSc2ncc3c(n2)-c2ccccc2N(C)S3(=O)=O)cc1 | x | x | x | x | n
Cc1ccc(C(=O)N/C(=C\c2cccc([N+](=O)[O-])c2)C(=O)NCc2ccncc2)cc1 | n | -86 | n | n | n
NC(=O)C1CCN(CC(O)COc2ccc(-c3ccccc3)cc2)CC1 (configuration not stated) | n | -86.0 | n | n | n
Cn1c(NC(=O)c2ccc(C(C)(C)C)cc2)cc(=O)n(C)c1=O | n | n | n | n | n
CCCN(c1ccc(C(C)C)cc1)S(=O)(=O)c1ccc2c(c1)CCN2C(=O)CC | x | x | x | x | n
N#CCNC(=O)c1nn2c(C(F)(F)F)cc(-c3ccccc3)nc2c1Br | n | n | n | n | n
NS(=O)(=O)c1ccc(CNC(=O)c2cc(-c3cccnc3)nc3ccccc23)cc1 | n | -159 | n | n | n
CCC(=O)Nc1ccc(-c2ccc(N3CCC(C)CC3)nn2)cc1 | n | n | n | n | n
CCCCNC(=O)c1ccc2nc(-c3cccs3)c(-c3cccs3)nc2c1 | n | x | x | x | x
COc1cccc(OC)c1OCCCCN1CCC(Cc2ccccc2)CC1 | n | -71 | n | n | n
O=C(c1ccc(C(F)(F)F)cc1)N1CCC(=O)N(C(COCc2ccc(C(F)(F)F)cc2)Cc2ccccc2)CC1 (configuration not stated) | n | -112.1 | n | n | u
O=C(O/N=C1\CCCCC1c1ccc([N+](=O)[O-])cc1[N+](=O)[O-])c1c(F)cccc1F (configuration not stated) | n | u | n | -31 | n
Cc1ccc(N/C(C(Cl)=C(Cl)Cl)=C(/Cl)[N+](=O)[O-])c(C)c1 | -94 | n | x | n | n
O=C(CC1CCS(=O)(=O)C1)Nc1ccc[nH]c1=O (configuration not stated) | n | n | n | -52 | n
CCCn1ncc(CN2CCC(C(=O)Nc3cccc(-c4cccc(F)c4)c3)CC2)c1C | n | -85 | u | n | n
O=C(NC1CC1)C1CCN(c2ncnc3c2sc2cccc(F)c23)CC1 | n | n | n | n | n
Oc1ccc(OCc2ccccc2)cc1 | x | x | x | n | x
Cc1ccc(Cc2cnc(NC(=O)c3ccco3)s2)cc1 | n | n | n | n | n
C/C=C/c1ccc(OCC(O)CNCCc2ccc(OC)cc2)c(OC)c1 (configuration not stated) | n | -71.0 | n | n | n

Screening data: PubChem, National Center for Advancing Translational Sciences (NCATS)
